# Bioassay records from PubChem BioAssay.
# An excerpt weighted towards active compounds, which were near 27% of everything screened.
# CYP2C19 activ = human CYP2C19 activators, primary screen, biochemical, luminescence. recombinant CYP2C19, luciferin-H EGE luminescence; stronger effect = higher value; 0 = fully inhibited enzyme, 1 = untreated enzyme. 96,000 tested, under 10 active. activation factor at 5 µM;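 active means activation factor of at least 2 at 5 µM in the primary screen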;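 further: 0 = wells with 2.5 mM tranylcypromine and 1 = vehicle-only wells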
# CYP2C19 inhib = blockers of cytochrome P450 2C19 activity – biochemical, luminescence, ADME assay, primary screen | P33261 | inhibition, % at 5 µM | 96,000 tested, 21% active | CYP2C19 Supersomes, luciferin-H EGE luminescence, 30 min;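 active means CYP2C19 inhibition above a set limit at 5 µM in the primary screen, cut at about 50% in these data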;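 further: plate controls were negative control wells for no effect and 2.5 mM tranylcypromine positive control for full effect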
# sEH inh = soluble epoxide hydrolase inhibitors, primary screen, biochemical, human sEH. recombinant human sEH enzymatic activity assay. inhibition, % at 2 µM. 91,000 tested, 0.34% active; in the data active means inhibition above about 80%
# Target sequence (P34913 whole entry, looked up): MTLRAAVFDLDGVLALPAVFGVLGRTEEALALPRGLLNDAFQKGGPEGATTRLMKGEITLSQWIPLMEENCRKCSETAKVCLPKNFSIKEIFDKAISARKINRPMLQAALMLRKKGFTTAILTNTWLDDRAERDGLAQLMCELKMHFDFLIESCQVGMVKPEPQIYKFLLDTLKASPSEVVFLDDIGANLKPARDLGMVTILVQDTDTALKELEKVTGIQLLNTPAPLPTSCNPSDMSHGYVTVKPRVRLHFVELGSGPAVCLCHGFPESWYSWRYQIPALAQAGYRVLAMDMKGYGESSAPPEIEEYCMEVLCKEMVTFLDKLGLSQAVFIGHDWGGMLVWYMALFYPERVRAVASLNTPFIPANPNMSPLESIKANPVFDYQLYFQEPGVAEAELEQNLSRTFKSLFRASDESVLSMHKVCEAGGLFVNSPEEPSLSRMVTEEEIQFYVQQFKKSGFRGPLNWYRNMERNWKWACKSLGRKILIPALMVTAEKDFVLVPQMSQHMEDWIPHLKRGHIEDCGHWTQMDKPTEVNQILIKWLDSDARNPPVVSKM
# CYP2C9 act = human CYP2C9 activators, primary screen, biochemical, luminescence; recombinant CYP2C9, luciferin-H conversion; stronger effect = higher value; factor 1 = untreated enzyme, 0 = blocked; activation factor at 5 µM; 96,000 tested, 1.4% active;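 active means activation factor of 2 or more for CYP2C9 at a 5 µM dose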;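 further: 0 = sulfaphenazole-blocked wells and 1 = vehicle-only wells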
# CYP2C9 inhib = blockers of cytochrome P450 2C9 activity – biochemical, luminescence, ADME assay, primary screen | AID 777, 2007 | CYP2C9 Supersomes, luciferin-H conversion | 96,000 tested, 20% active | inhibition, % at 5 µM | P11712;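 active means blocking of liver enzyme CYP2C9 beyond about 50% at 5 µM, limit read from the data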
# sEH act = soluble epoxide hydrolase activators, primary screen, biochemical, human sEH | Bifunctional epoxide hydrolase 2 (Homo sapiens), P34913 | purified human sEH enzymatic activity, activator screen | activation, % at 2 µM | 91,000 tested, 0.04% active; in the data active means activation above about 37%
# Starred values were filed as active, the others as inactive; / = not tested or not shown.
SMILES,CYP2C19 activ,CYP2C19 inhib,sEH inh,CYP2C9 act,CYP2C9 inhib,sEH act
Cc1ccc(C2CC(=O)c3cnc(N4CCN(c5ccccc5)CC4)nc3C2)cc1 (stereo not drawn),0.6,43,2,0.5,54*,-1
O=C(Nc1ccc(OC(F)F)cc1)Nc1cccc(C(F)(F)F)c1,0.7,29,86*,0.8,25,-86
COc1ccc(NC(=O)CN2CCN(CC(=O)Nc3ccc4c(c3)OCO4)CC2)cc1,0.8,18,/,0.8,18,/
O=C(CSc1ncn(-c2ccccc2)n1)Nc1ccc(Br)cn1,0.2,75*,11,0.4,58*,-9
COC(=O)c1ccc(C2Nc3ccc(/C(C)=N/NC(=O)C(OC)c4ccccc4)cc3C3C=CCC32)cc1 (stereo not drawn),0.8,24,5,0.7,34,-2
c1ccc(-c2nnc(OCCN3CCOCC3)c3ccccc23)cc1,0.6,38,9,1.1,-9,-8
CN1C(=O)CC(N2CCN(c3ccc(Cl)c(Cl)c3)CC2)C1=O (stereo not drawn),0.5,47,-5,0.8,17,4
O=C(NCc1ccncc1)C(F)(F)C(F)(F)C(=O)NCc1ccncc1,0.5,46,-4,0.1,93*,4
CC1CCN(C(=O)CN2C(=O)C(C)(C)Oc3ccc(C(=O)NC4CCCC4)cc32)CC1,0.9,14,-9,0.5,49,10
CC(OCC(O)CN(C)CCOc1ccccc1)c1ccc(Cl)cc1 (stereo not drawn),0.2,75*,-4,0.6,37,5
O=S(=O)(Nc1nc2ccccc2nc1NCc1ccco1)c1ccc(Cl)cc1,0.5,51*,-16,0,98*,18
Cc1ncc(CSc2nnnn2-c2ccccc2)c(N)n1,0.4,64*,2,1.1,-13,0
Cc1cc(=O)n2nc(N3CCCC(C(=O)N4CCc5ccccc54)C3)sc2n1 (stereo not drawn),0.8,21,-7,0.4,58*,6
c1ccc(-c2cnc(CSc3nnc4ccccn34)o2)cc1,0.3,70*,/,0.7,31,/
Cc1c(N2C(=O)CSC23C(=O)Nc2ccccc23)c(=O)n(-c2ccccc2)n1C (stereo not drawn),0.8,22,-7,1,-3,6
COCCCn1c(SCC(=O)Nc2nnc(C)s2)nnc1-c1ccoc1C,0.9,15,7,0.2,82*,-9
Cc1ccc(NC(=S)NCc2ccc3c(c2)OCO3)c(C)c1,0.1,90*,-2,0.7,29,5
COCCCNC(=O)c1ccc(Cn2c(=O)c3ccccc3n(Cc3ccccc3C#N)c2=O)cc1,0.5,52*,25,0.4,59*,-27
C=CCOC(=O)C1=C(C)NC(C)=C(C(=O)OCC=C)C1c1ccc(O)cc1,0,100*,/,0,100*,/
O=C(NCCCCCCNC(=O)c1ccc(Br)s1)c1ccc(Br)s1,/,/,58,/,/,-56
CCOc1ccc(NC(=O)CCN2CCN(S(=O)(=O)c3ccc(OC)cc3)CC2)cc1,0.5,46,-1,0.5,53*,-1
CCN1CCc2c(C#N)c(NCc3ccccc3)nc(N(CC)CC)c2C1,0.8,17,-7,0.5,45,6
Cc1cc(NC(=O)c2ccco2)no1,1,1,-6,0.9,10,8
CCN(CC)C(=O)CN1C(=O)COCC1=O,0.9,8,-1,0.8,20,0
CCCCC(CC)COC1(c2ccccc2)OC(=O)c2ccccc21 (stereo not drawn),0.7,28,-5,0.5,46,6
SMILES,CYP2C19 activ,CYP2C19 inhib,sEH inh,CYP2C9 act,CYP2C9 inhib,sEH act
O=C(Nc1ccc(F)cc1F)c1sccc1SCc1cccc(C(F)(F)F)c1,0.7,26,8,0.4,58*,-8
CCC(NC(=O)NC1=NCCS1)(C(F)(F)F)C(F)(F)F,1,-4,/,1.1,-13,/
O=C(Nc1nccs1)c1sc2ccccc2c1Cl,0.7,28,2,0.5,45,-4
COC(=O)C1CSC(C(=O)OC)N1C(=O)CN1CC(C)OC(C)C1 (stereo not drawn),1,-1,-15,1.1,-13,16
CC(Oc1ccccc1)C(=O)NC1CC(C)(C)NC(C)(C)C1 (stereo not drawn),1.1,-11,-3,1.1,-6,4
COCCNC(=O)c1onc(CSc2ccccc2C)c1C(=O)O,0.7,26,-1,0.8,16,7
CC(C)CNC(=O)C1CCN(c2ccc(S(=O)(=O)N3CCOCC3)cc2Cl)CC1,0.6,40,/,0.4,56*,/
CCOC(=O)N1CCC(N2Cc3cccc(C(=O)Nc4cc(F)ccc4F)c3C2=O)CC1,0.8,21,-7,0.2,78*,6
Cc1ccc(NC(=O)COc2ccccc2CNC(C)(C)CC(C)(C)C)cc1,0.5,46,1,0.9,6,-2
COc1ccc(NC(=O)c2ccc(Cl)c(S(=O)(=O)N3CCc4ccccc4C3)c2)cn1,0.9,6,/,0.9,14,/
FC(F)(F)c1cccc(Oc2cc(C(F)(F)F)nc(-c3ccccn3)n2)c1,1,3,1,0.8,17,2
Cc1cc(C)c(N2C(=NC(=O)CCCC(=O)O)SC3CS(=O)(=O)CC32)c(C)c1 (stereo not drawn),1.1,-6,-11,1.1,-8,9
COc1ccc(OC)c(NC(=O)Cc2coc3cc(C)cc(C)c23)c1,0.2,75*,-3,0.4,55*,0
O=C(CSc1nnc(COc2ccc(F)cc2)o1)N1c2ccccc2CCc2ccccc21,0.2,83*,/,0,96*,/
CCCn1nnnc1-c1ccc(Cl)cc1,0.8,22,12,1,-1,-9
CS(=O)(=O)N1CCN(c2ccccc2NC(=O)Cc2ccccc2)CC1,0.4,62*,6,0.5,50,-6
Cc1nc(NC(=O)CSc2nnnn2Cc2ccccc2)sc1C,0.2,81*,11,0.5,51*,-12
O=C(Nc1ccc(N2CCOCC2)cc1)c1ccncc1,/,/,3,/,/,2
CCn1cc(C(=O)Nc2ccc(-n3cnnn3)c(OC)c2)c(=O)c2ccc(C)nc21,1,2,0,0.9,13,2
O=C(Nc1nc2ccccc2s1)C1CCCN1S(=O)(=O)c1ccc(Cl)cc1 (stereo not drawn),0,96*,2,0,97*,-4
COc1cccc(C(=O)Nc2ncc3c(n2)CC(c2ccc(OC)cc2OC)CC3=O)c1 (stereo not drawn),0.2,80*,13,0.1,89*,-14
